{"source": "the supplement of paper PMC12282887", "experiment_in_all_cases": "promoter activity interaction Z-score (Lux/OD deviation from empty-vector control); higher = stronger promoter induction by the compound", "key": {"[1]": {"test_system": "E. coli BW25113 acrABp lux reporter", "procedure,_shortened": "(§1)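 E. coli BW25113 luxCDABE reporter strains grew at 37°C in 40 µl LB Lennox in 384-well plates, with OD600 and luminescence read every 30 min for 12 h. After integration over 0–8 h for wild type or 1–9 h for deletion strains, wells under 10% of the median growth value were removed. Each score is the Z-transformed residual of growth-normalised luminescence fitted against a control.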"}, "[2]": {"test_system": "E. coli BW25113 micFp lux reporter", "procedure,_shortened": "as §1"}, "[3]": {"test_system": "E. coli BW25113 ompFp lux reporter", "procedure,_shortened": "as §1"}, "[4]": {"test_system": "E. coli BW25113 robp lux reporter", "procedure,_shortened": "as §1"}, "[5]": {"test_system": "E. coli BW25113 soxSp lux reporter", "procedure,_shortened": "as §1"}, "[6]": {"test_system": "E. coli BW25113 tolCp lux reporter", "procedure,_shortened": "as §1"}, "[7]": {"details": "18.9 µg/ml, genetic background: wild type"}, "[8]": {"details": "18.9 µg/ml, genetic background: ΔmarA"}, "[9]": {"details": "18.9 µg/ml, genetic background: Δrob"}, "[10]": {"details": "18.9 µg/ml, genetic background: ΔsoxS"}, "[11]": {"details": "37.8 µg/ml, genetic background: wild type"}, "[12]": {"details": "37.8 µg/ml, genetic background: ΔmarA"}, "[13]": {"details": "37.8 µg/ml, genetic background: Δrob"}, "[14]": {"details": "37.8 µg/ml, genetic background: ΔsoxS"}, "[15]": {"details": "75.6 µg/ml, genetic background: wild type"}, "[16]": {"details": "75.6 µg/ml, genetic background: ΔmarA"}, "[17]": {"details": "75.6 µg/ml, genetic background: Δrob"}, "[18]": {"details": "75.6 µg/ml, genetic background: ΔsoxS"}, "[19]": {"details": "151.1 µg/ml, genetic background: wild type"}, "[20]": {"details": "151.1 µg/ml, genetic background: ΔmarA"}, "[21]": {"details": "151.1 µg/ml, genetic background: Δrob"}, "[22]": {"details": "151.1 µg/ml, genetic background: ΔsoxS"}}, "note": "± gives the standard deviation of the averaged measurements.", "data": [{"smiles": "O=c1c(O)c(-c2ccc(O)c(O)c2)oc2cc(O)cc(O)c12", "note": "[Quercetin]", "values": [{"measurement": "promoter activity interaction Z-score", "setting": "[1]; [7]", "value": "0.0407 ± 0.033"}, {"measurement": "promoter activity interaction Z-score", "setting": "[1]; [8]", "value": "0.285 ± 0.58"}, {"measurement": "promoter activity interaction Z-score", "setting": "[1]; [9]", "value": "0.143 ± 0.3"}, {"measurement": "promoter activity interaction Z-score", "setting": "[1]; [10]", "value": "-0.34 ± 0.38"}, {"measurement": "promoter activity interaction Z-score", "setting": "[1]; [11]", "value": "-0.233 ± 0.072"}, {"measurement": "promoter activity interaction Z-score", "setting": "[1]; [12]", "value": "-0.0432 ± 0.69"}, {"measurement": "promoter activity interaction Z-score", "setting": "[1]; [13]", "value": "0.164 ± 0.29"}, {"measurement": "promoter activity interaction Z-score", "setting": "[1]; [14]", "value": "-0.184 ± 0.31"}, {"measurement": "promoter activity interaction Z-score", "setting": "[1]; [15]", "value": "0.12 ± 0.43"}, {"measurement": "promoter activity interaction Z-score", "setting": "[1]; [16]", "value": "-0.0185 ± 1.1"}, {"measurement": "promoter activity interaction Z-score", "setting": "[1]; [17]", "value": "0.926 ± 1.1"}, {"measurement": "promoter activity interaction Z-score", "setting": "[1]; [18]", "value": "-0.604 ± 0.62"}, {"measurement": "promoter activity interaction Z-score", "setting": "[1]; [19]", "value": "-0.353 ± 0.089"}, {"measurement": "promoter activity interaction Z-score", "setting": "[1]; [20]", "value": "0.59 ± 0.8"}, {"measurement": "promoter activity interaction Z-score", "setting": "[1]; [21]", "value": "-0.142 ± 0.23"}, {"measurement": "promoter activity interaction Z-score", "setting": "[1]; [22]", "value": "-0.9 ± 0.8"}, {"measurement": "promoter activity interaction Z-score", "setting": "[2]; [7]", "value": "-0.288 ± 0.045"}, {"measurement": "promoter activity interaction Z-score", "setting": "[2]; [8]", "value": "-0.0462 ± 0.033"}, {"measurement": "promoter activity interaction Z-score", "setting": "[2]; [9]", "value": "-0.011 ± 0.074"}, {"measurement": "promoter activity interaction Z-score", "setting": "[2]; [10]", "value": "-0.324 ± 0.11"}, {"measurement": "promoter activity interaction Z-score", "setting": "[2]; [11]", "value": "-0.188 ± 0.12"}, {"measurement": "promoter activity interaction Z-score", "setting": "[2]; [12]", "value": "0.0255 ± 0.15"}, {"measurement": "promoter activity interaction Z-score", "setting": "[2]; [13]", "value": "-0.0437 ± 0.18"}, {"measurement": "promoter activity interaction Z-score", "setting": "[2]; [14]", "value": "0.101 ± 0.056"}, {"measurement": "promoter activity interaction Z-score", "setting": "[2]; [15]", "value": "-0.0961 ± 0.062"}, {"measurement": "promoter activity interaction Z-score", "setting": "[2]; [16]", "value": "0.0844 ± 0.079"}, {"measurement": "promoter activity interaction Z-score", "setting": "[2]; [17]", "value": "-0.0403 ± 0.11"}, {"measurement": "promoter activity interaction Z-score", "setting": "[2]; [18]", "value": "-0.101 ± 0.085"}, {"measurement": "promoter activity interaction Z-score", "setting": "[2]; [19]", "value": "0.0699 ± 0.42"}, {"measurement": "promoter activity interaction Z-score", "setting": "[2]; [20]", "value": "0.224 ± 0.17"}, {"measurement": "promoter activity interaction Z-score", "setting": "[2]; [21]", "value": "0.00151 ± 0.41"}, {"measurement": "promoter activity interaction Z-score", "setting": "[2]; [22]", "value": "-0.0142 ± 0.042"}, {"measurement": "promoter activity interaction Z-score", "setting": "[3]; [7]", "value": "0.228 ± 0.3"}, {"measurement": "promoter activity interaction Z-score", "setting": "[3]; [8]", "value": "-0.0494 ± 0.2"}, {"measurement": "promoter activity interaction Z-score", "setting": "[3]; [9]", "value": "-0.0408 ± 0.12"}, {"measurement": "promoter activity interaction Z-score", "setting": "[3]; [10]", "value": "-0.358 ± 0.37"}, {"measurement": "promoter activity interaction Z-score", "setting": "[3]; [11]", "value": "5.13 ± 7"}, {"measurement": "promoter activity interaction Z-score", "setting": "[3]; [12]", "value": "0.88 ± 1.6"}, {"measurement": "promoter activity interaction Z-score", "setting": "[3]; [13]", "value": "1.304 ± 0.013"}, {"measurement": "promoter activity interaction Z-score", "setting": "[3]; [14]", "value": "0.531 ± 0.91"}, {"measurement": "promoter activity interaction Z-score", "setting": "[3]; [15]", "value": "0.467 ± 1.2"}, {"measurement": "promoter activity interaction Z-score", "setting": "[3]; [16]", "value": "0.186 ± 0.5"}, {"measurement": "promoter activity interaction Z-score", "setting": "[3]; [17]", "value": "0.616 ± 1.3"}, {"measurement": "promoter activity interaction Z-score", "setting": "[3]; [18]", "value": "-0.383 ± 0.54"}, {"measurement": "promoter activity interaction Z-score", "setting": "[3]; [19]", "value": "0.00251 ± 0.91"}, {"measurement": "promoter activity interaction Z-score", "setting": "[3]; [20]", "value": "0.373 ± 2.1"}, {"measurement": "promoter activity interaction Z-score", "setting": "[3]; [21]", "value": "1.79 ± 0.024"}, {"measurement": "promoter activity interaction Z-score", "setting": "[3]; [22]", "value": "-0.395 ± 0.84"}, {"measurement": "promoter activity interaction Z-score", "setting": "[4]; [7]", "value": "0.802 ± 0.18"}, {"measurement": "promoter activity interaction Z-score", "setting": "[4]; [8]", "value": "0.257 ± 0.52"}, {"measurement": "promoter activity interaction Z-score", "setting": "[4]; [9]", "value": "0.102 ± 0.22"}, {"measurement": "promoter activity interaction Z-score", "setting": "[4]; [10]", "value": "0.13 ± 0.66"}, {"measurement": "promoter activity interaction Z-score", "setting": "[4]; [11]", "value": "0.9459 ± 0.004"}, {"measurement": "promoter activity interaction Z-score", "setting": "[4]; [12]", "value": "0.813 ± 0.4"}, {"measurement": "promoter activity interaction Z-score", "setting": "[4]; [13]", "value": "0.818 ± 0.073"}, {"measurement": "promoter activity interaction Z-score", "setting": "[4]; [14]", "value": "1.68 ± 0.85"}, {"measurement": "promoter activity interaction Z-score", "setting": "[4]; [15]", "value": "0.907 ± 0.8"}, {"measurement": "promoter activity interaction Z-score", "setting": "[4]; [16]", "value": "0.794 ± 0.53"}, {"measurement": "promoter activity interaction Z-score", "setting": "[4]; [17]", "value": "0.226 ± 0.59"}, {"measurement": "promoter activity interaction Z-score", "setting": "[4]; [18]", "value": "-0.114 ± 0.062"}, {"measurement": "promoter activity interaction Z-score", "setting": "[4]; [19]", "value": "0.549 ± 0.61"}, {"measurement": "promoter activity interaction Z-score", "setting": "[4]; [20]", "value": "0.417 ± 0.21"}, {"measurement": "promoter activity interaction Z-score", "setting": "[4]; [21]", "value": "0.359 ± 0.075"}, {"measurement": "promoter activity interaction Z-score", "setting": "[4]; [22]", "value": "0.712 ± 1.1"}, {"measurement": "promoter activity interaction Z-score", "setting": "[5]; [7]", "value": "-0.413 ± 0.13"}, {"measurement": "promoter activity interaction Z-score", "setting": "[5]; [8]", "value": "-0.385 ± 0.18"}, {"measurement": "promoter activity interaction Z-score", "setting": "[5]; [9]", "value": "-0.267 ± 0.1"}, {"measurement": "promoter activity interaction Z-score", "setting": "[5]; [10]", "value": "-0.281 ± 0.57"}, {"measurement": "promoter activity interaction Z-score", "setting": "[5]; [11]", "value": "-0.368 ± 0.13"}, {"measurement": "promoter activity interaction Z-score", "setting": "[5]; [12]", "value": "-0.526 ± 0.069"}, {"measurement": "promoter activity interaction Z-score", "setting": "[5]; [13]", "value": "-0.179 ± 0.028"}, {"measurement": "promoter activity interaction Z-score", "setting": "[5]; [14]", "value": "-0.0207 ± 0.51"}, {"measurement": "promoter activity interaction Z-score", "setting": "[5]; [15]", "value": "-0.595 ± 0.016"}, {"measurement": "promoter activity interaction Z-score", "setting": "[5]; [16]", "value": "-0.528 ± 0.057"}, {"measurement": "promoter activity interaction Z-score", "setting": "[5]; [17]", "value": "-0.375 ± 0.034"}, {"measurement": "promoter activity interaction Z-score", "setting": "[5]; [18]", "value": "-0.161 ± 0.89"}, {"measurement": "promoter activity interaction Z-score", "setting": "[5]; [19]", "value": "-0.715 ± 0.13"}, {"measurement": "promoter activity interaction Z-score", "setting": "[5]; [20]", "value": "-0.513 ± 0.048"}, {"measurement": "promoter activity interaction Z-score", "setting": "[5]; [21]", "value": "-0.414 ± 0.054"}, {"measurement": "promoter activity interaction Z-score", "setting": "[5]; [22]", "value": "-0.567 ± 1"}, {"measurement": "promoter activity interaction Z-score", "setting": "[6]; [7]", "value": "-0.038 ± 0.65"}, {"measurement": "promoter activity interaction Z-score", "setting": "[6]; [8]", "value": "-0.0776 ± 0.32"}, {"measurement": "promoter activity interaction Z-score", "setting": "[6]; [9]", "value": "-0.506 ± 0.62"}, {"measurement": "promoter activity interaction Z-score", "setting": "[6]; [10]", "value": "-0.651 ± 0.26"}, {"measurement": "promoter activity interaction Z-score", "setting": "[6]; [11]", "value": "0.105 ± 0.049"}, {"measurement": "promoter activity interaction Z-score", "setting": "[6]; [12]", "value": "0.271 ± 0.14"}, {"measurement": "promoter activity interaction Z-score", "setting": "[6]; [13]", "value": "0.0838 ± 0.44"}, {"measurement": "promoter activity interaction Z-score", "setting": "[6]; [14]", "value": "0.0451 ± 1.2"}, {"measurement": "promoter activity interaction Z-score", "setting": "[6]; [15]", "value": "0.492 ± 0.9"}, {"measurement": "promoter activity interaction Z-score", "setting": "[6]; [16]", "value": "0.253 ± 0.53"}, {"measurement": "promoter activity interaction Z-score", "setting": "[6]; [17]", "value": "0.773 ± 0.82"}, {"measurement": "promoter activity interaction Z-score", "setting": "[6]; [18]", "value": "-0.519 ± 0.18"}, {"measurement": "promoter activity interaction Z-score", "setting": "[6]; [19]", "value": "0.00965 ± 1"}, {"measurement": "promoter activity interaction Z-score", "setting": "[6]; [20]", "value": "0.125 ± 0.38"}, {"measurement": "promoter activity interaction Z-score", "setting": "[6]; [21]", "value": "0.962 ± 1.8"}, {"measurement": "promoter activity interaction Z-score", "setting": "[6]; [22]", "value": "-0.462 ± 0.4"}]}]}
